Calls of active or inactive are those of the source. How the source made its calls: active means hit-call score of the fitted dose curve at least 0.9, where 1 is the maximum; inactive means score below 0.9.

From PubChem BioAssay (EPA / NIEHS) come the findings set out here.

Read-out in the experiment: Epidermal growth factor receptor (EGFR), EGFR (gene 1956)
The experiment in a line: BSK_BE3C_EGFR: BioMAP Diversity Plus: BE3C Assay for Epidermal growth factor receptor (EGFR) Biomarker Activity (AID 2284281). Conditions: primary human bronchial epithelial cells. As for the experimental part:
BSK_BE3C is a cell-based, multiplexed-readout assay that uses bronchial epithelial cell, a human lung primary cell, with measurements taken at 24 hours after chemical dosing in a 96-well plate.BSK_BE3C_EGFR is an assay component measured in the BSK_BE3C assay. It measures EGFR antibody related to regulation of gene expression using ELISA technology.Data from the assay component BSK_BE3C_EGFR was analyzed at the endpoint, BSK_BE3C_EGFR, in the positive analysis fitting direction relative to DMSO as the negative control and baseline of activity. Using a type of binding reporter, gain or loss-of-signal activity can be used to understand protein changes. To generalize the intended target to other relatable targets, this assay endpoint is annotated to the 'kinase' intended target family, where the subfamily is 'receptor tyrosine kinase'.
The levels of cell surface (or secreted, indicated by the prefix "s") biomarker endpoints were measured by ELISA. Overt cytotoxicity to cells in confluent adherent cultures (all systems other than the BT system) was assessed by measuring total protein levels using sulforhodamine B (SRB) staining in parallel cultures at the time of biomarker measurements, indicated as SRB endpoints. For proliferation assays for adherent cell types, individual cell types are cultured at sub-confluence and relative cell numbers quantified by SRB staining at time points optimized for each system (48 h: 3C and CASM3C systems; 72 h: BT and HDF3CGF systems; 96 h: SAg system). SRB was performed by staining cells with 0.1% SRB after fixation with 10% TCA and reading wells at 560 nm.Viability and proliferation of PBMC (T cells) was quantified by Alamar Blue reduction for the SAg and BT systems. For PBMC viability (referred to as PBMC Cytotoxicity within the assay endpoint names), cells were plated (75,000/well in a 96-well plate) and then chemical samples added for 1 h before addition of activators, SEB and TSST-1 (20 ng/mL final concentration each). Cells were incubated for 90 h. Then, Alamar Blue (20 uL/well) (Invitrogen, Cat DAL1100) was added for 6 h, and the plates were read with a fluorescence microplate reader at 546/580 nm (excitation/emission). For PBMC proliferation, cells were plated and activated as above but incubated for only 16 h prior to addition of Alamar Blue. Plates were read after 6 h.
As to `FC(F)(F)C(F)(F)C(F)(F)C(F)(F)C(F)(F)C(F)(F)I`, the outcome was inactive.

On to `O=S(=O)(O)CCC(F)(F)C(F)(F)C(F)(F)C(F)(F)C(F)(F)C(F)(F)F`, for which the result was inactive.

Consider `FC(F)=C(F)C(F)(F)C(F)(F)C(F)(F)C(F)(F)C(F)(F)C(F)(F)F`, for which the outcome was inactive.

Take `FC(F)(F)COC(OCC(F)(F)F)OCC(F)(F)F`: the result was inactive.

Regarding `O=C(Cl)C(F)(F)C(F)(F)C(F)(F)C(=O)Cl`, the outcome was inactive.

`FC(F)C(F)(F)COCC1CO1` (stereo not given): the result was inactive.

With `OCCC(F)(F)C(F)(F)C(F)(F)C(F)(F)F`, the outcome was inactive.

For `C[Si](C)(C)C(F)(F)C(F)(F)C(F)(F)F`, the result was inactive.

With `OC(O)(C(F)C(O)(O)C(F)(F)F)C(F)(F)F`, the outcome was inactive.

For `NCC(F)(F)C(F)(F)C(F)(F)C(F)(F)F`, the outcome was inactive.
